From PubChem
A selection: hits, their analogues and other compounds. The true share with any hit is near 32%.
CYP2C9 inh: human CYP2C9 inhibition; hit rate 20% among 96,000; inhibition, % at 5 µM; P11712; CYP2C9 Supersomes, luciferin-H conversion, luminescence;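 active means blocking of liver enzyme CYP2C9 beyond about 50% at 5 µM, limit read from the data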
Target sequence (P11712 whole entry, looked up): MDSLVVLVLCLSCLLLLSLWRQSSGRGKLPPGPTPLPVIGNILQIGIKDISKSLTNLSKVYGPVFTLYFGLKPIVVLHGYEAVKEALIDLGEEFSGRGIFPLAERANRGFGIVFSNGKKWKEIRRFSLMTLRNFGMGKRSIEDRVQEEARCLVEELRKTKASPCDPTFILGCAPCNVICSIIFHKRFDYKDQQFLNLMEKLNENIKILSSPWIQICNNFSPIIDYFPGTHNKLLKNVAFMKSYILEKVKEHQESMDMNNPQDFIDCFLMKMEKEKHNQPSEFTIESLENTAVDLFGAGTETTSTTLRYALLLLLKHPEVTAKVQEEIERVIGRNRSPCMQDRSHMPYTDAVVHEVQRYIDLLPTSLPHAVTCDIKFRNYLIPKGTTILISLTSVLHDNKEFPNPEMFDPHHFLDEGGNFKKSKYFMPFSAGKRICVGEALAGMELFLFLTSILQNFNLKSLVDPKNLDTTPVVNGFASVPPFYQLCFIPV
CYP2C9 act: activators of human CYP2C9 | AID 1024 | recombinant CYP2C9, luciferin-H conversion, luminescence; hits give high values; factor 1 = untreated enzyme, 0 = blocked | activation factor at 5 µM | P11712 | hit rate 1.4% among 96,000;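 active means activation factor of 2 or more for CYP2C9 at a 5 µM dose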;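 further: 0 = sulfaphenazole-blocked wells and 1 = vehicle-only wells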
CYP2C19 inh: human CYP2C19 inhibition; P33261; CYP2C19 Supersomes, luciferin-H EGE luminescence, 30 min; inhibition, % at 5 µM; hit rate 21% among 96,000; AID 778;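 active means CYP2C19 inhibition above a set limit at 5 µM in the primary screen, cut at about 50% in these data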;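 further: plate controls were negative control wells for no effect and 2.5 mM tranylcypromine positive control for full effect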
CYP2C19 act: activators of human cytochrome P450 2C19. activation factor at 5 µM. AID 1025. P33261. 96,000 tested, under 10 active. recombinant CYP2C19, luciferin-H EGE luminescence; hits give high values; 0 = fully inhibited enzyme, 1 = untreated enzyme;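 active means activation factor of at least 2 at 5 µM in the primary screen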;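 further: 0 = wells with 2.5 mM tranylcypromine and 1 = vehicle-only wells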
PostGolgi ctrl: inhibits growth of the yeast control strain; efflux-deficient yeast background strain, growth absorbance A615, 16 h; hit rate 5% among 98,000; inhibition, % at 10 µM
PostGolgi yeast: growth inhibition of a yeast mutant, post-Golgi transport screen | hit rate 0.9% among 98,000 | inhibition, % at 10 µM | post-Golgi transport phenotypic cell assay | AID 739;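 further: yeast cells grown in 1536-well plates; yeast grown about 18 h at 30C before absorbance read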
* = called active by the depositor; . = no result given. Unless noted, no stated cut-off is given here; in the data, active means inhibition above about 30%; inactive means the rest.

SMILES	CYP2C9 inh	CYP2C9 act	CYP2C19 inh	CYP2C19 act	PostGolgi ctrl	PostGolgi yeast
CCN(CC)c1ccc(NC(=O)CN2C(=O)CSc3ncccc32)c(C)c1	-16	1.2	-22	1.2	-2	-5
CC(=O)Nc1ccc(S(=O)(=O)NCc2cn3c(C)csc3n2)cc1	.	.	.	.	10	2
COCCNC(=O)NC(=O)COC(=O)Cc1ccc2c(c1)OCCO2	-2	1	2	1	4	6
Cc1ccc(-c2nc3ccc(NS(=O)(=O)c4ccccc4)cc3[nH]2)o1	100*	0	100*	0	6	-3
Cc1cccc(C(=O)n2c(=S)nc3ccccn32)c1	-2	1	36	0.6	2	-4
COc1ccc(OC)c(S(=O)(=O)NCCc2ccccc2)c1	69*	0.3	87*	0.1	9	9
O=C(NCCc1ccncc1)Nc1cccc(Cl)c1	98*	0	98*	0	-2	-5
CCC(C)NC(=O)c1ccccc1NC(=O)C(C)N(c1ccccc1)S(C)(=O)=O (stereo not given)	49	0.5	59*	0.4	-13	-4
CCN(CC)CCCNS(=O)(=O)c1ccc(OC)cc1	7	0.9	3	1	-4	0
O=C(OCC#CCSc1nnc(-c2ccc([N+](=O)[O-])cc2)o1)c1cccs1	6	0.9	-11	1.1	6	3
CCOC(=O)C(CC)/C(C)=N/NC(=O)c1ccc([N+](=O)[O-])cc1 (stereo not given)	-1	1	26	0.7	-2	7
C=CCOc1c(Br)cc(CNc2ccc(NC(=O)CCC)cc2)cc1OCC	71*	0.3	54*	0.5	-1	-10
Cc1ccc(NC(=O)CCNS(=O)(=O)c2ccc3c(c2)oc(=O)n3C)cc1	4	1	4	1	10	-3
CCN(CC)CCNc1c2c(c(C#N)c3nc4ccccc4n13)CCCC2	26	0.7	18	0.8	46*	22
CCOC(=O)c1cnc(NCc2ccccc2)nc1C	62*	0.4	51*	0.5	11	1
CSC(=O)CC(=O)NC(=O)c1ccccc1	48	0.5	1	1	-9	4
O=C(c1ccccc1Oc1nnnn1-c1ccccc1)N1CCOCC1	-9	1.1	-5	1.1	-2	-1
O=C(CSc1nc2c(c(=O)n1-c1ccc(Cl)cc1)SCC2)N1CCCC1	-16	1.2	-13	1.1	1	11
COC(=O)c1nn(-c2cccc(C(F)(F)F)c2)c(=O)cc1Sc1ccccn1	70*	0.3	56*	0.4	-2	5
O=[N+]([O-])c1ccc(N2CCCCCC2)c([N+](=O)[O-])c1	0	1	27	0.7	26	9
Cc1cc(C)n2nc(SCn3nnc4ccccc4c3=O)nc2n1	8	0.9	72*	0.3	6	-3
Cc1nc(CNS(=O)(=O)c2cc(C)c(C)cc2C)cs1	-62	1.6	87*	0.1	21	-3
CCOC(=O)c1cnc2c(c(C)nn2C)c1Oc1ccc(Cl)cc1	40	0.6	31	0.7	18	9
Cc1cc(C)c(C)c(OCCCCn2cnc3ccccc3c2=O)c1	-17	1.2	15	0.8	37*	-6
O=C(NC1CCCC1)C(c1ccsc1)N(C(=O)Cc1cccs1)c1ccc(F)cc1 (stereo not given)	5	0.9	14	0.9	3	35*
SMILES	CYP2C9 inh	CYP2C9 act	CYP2C19 inh	CYP2C19 act	PostGolgi ctrl	PostGolgi yeast
Cn1c(SCc2ccon2)nc2ccccc2c1=O	31	0.7	47	0.5	1	22
COc1ccc(Cl)cc1NC(=O)c1ccco1	-320	4.2*	32	0.7	3	0
CC(C)NC(=O)C1CC(=O)N(C(C)c2ccccc2)C1 (stereo not given)	-13	1.1	-6	1.1	-3	9
Cc1cc(C(=O)CSc2nnc(-c3ccccc3)n2C)c(C)n1C	1	1	78*	0.2	-1	-6
CCCn1c(N)c(N2CCCCC2)c(=O)n(CC(=O)Nc2ccccc2)c1=O	44	0.6	37	0.6	20	-3
Cc1noc2ncnc(Oc3ccc(F)cc3)c12	-7	1.1	5	1	12	4
O=C(c1ccco1)N1c2ccccc2Sc2ccccc21	.	.	.	.	32*	4
CCOC(=O)C1=C(CN2c3ccccc3CC2C)NC(=O)NC1c1ccccc1 (stereo not given)	20	0.8	34	0.7	33*	1
COC(=O)c1ccc(OC)c(CSc2nnc(COc3ccc(Cl)cc3)o2)c1	88*	0.1	76*	0.2	18	-23
CCOc1cc2[nH]c(=O)n(CCC(=O)NCCc3ccccc3)c(=O)c2cc1OCC	44	0.6	12	0.9	21	8
CC(Sc1nnc(-c2cccs2)n1-c1ccccc1)C(=O)NCc1ccco1 (stereo not given)	82*	0.2	71*	0.3	0	0
COc1cc2c(C#N)c(N3CCN(C)CC3)nc(N)c2c(N)n1	23	0.8	-7	1.1	-2	0
CCOC(=O)N1CCC2(CC1)C(C#N)=C(N)OC1=C2C(=O)CC(C)C1 (stereo not given)	68*	0.3	16	0.8	15	1
CCCCSc1nc(C)cc(SCC(=O)N/N=C/c2cccc(OC)c2O)n1	64*	0.4	33	0.7	4	4
CC(C)NC(=O)c1onc(CSc2cccc3ccccc23)c1C(=O)O	95*	0	32	0.7	-3	-2
N#Cc1c(C(F)(F)F)cc(C2CC2)[nH]c1=O	-14	1.1	-1	1	5	-1
Cc1nc(-c2cnn(-c3ccccc3)c2)c2cc(C)oc2n1	-3	1	-8	1.1	9	-15
CCCn1nc(Oc2nc(NCC)nc(NCC)n2)ccc1=O	-9	1.1	-7	1.1	-3	-1
COc1ccc(OC)c(C2C(C#N)=C(N)Oc3cc(C)[nH]c(=O)c32)c1 (stereo not given)	-3	1	-8	1.1	1	-2
COc1ccc(C(=O)NCC(=O)OCc2cccc(Br)c2)cc1	19	0.8	55*	0.5	9	-4
CCN(CC)C(=O)CNC(=O)Cc1ccc(Cl)cc1	-21	1.2	41	0.6	-1	-4
Cc1nc(CN2CCCC2=NC#N)n(-c2ccccc2)n1	12	0.9	-1	1	-1	8
COc1ccc(S(=O)(=O)Nc2cccc(Cl)c2)cc1OC	-53	1.5	93*	0.1	15	-4
O=C(COC(=O)c1cc(S(=O)(=O)N2CCOCC2)ccc1O)NCCc1ccccc1	83*	0.2	49	0.5	-5	4
